Consider seven molecules from PubChem BioAssay (NCATS).

Values joined by “and” are separate entries in the source; they are usually repeats but may differ in a detail not shown here. Equal values may be shown once. Inconclusive results are not listed. Active and inactive are the calls of the source. Unless noted, calls follow the shape of the full dose curve.

For assay [1], the target named is Voltage-gated inwardly rectifying potassium channel KCNH2 (Homo sapiens) (UniProt Q12809). Nature of the assay: qHTS Assay for Small Molecule Inhibitors of the Human hERG Channel Activity (AID 588834; active = well fitted curve in the direction sought with a large enough effect; an effect the other way counts as inactive or inconclusive;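 also: U2OS cells transduced with hERG by BacMam; top concentration of the series differs between compounds; % is scaled to controls: 0 for no effect and ±100 for the full control effect; lower thallium flux fluorescence means stronger hERG block; nearly all actives have a fitted effect of over 50% in size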). Put shortly:
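Cells were infected with hERG-BacMam virus for 4 hrs at room temperature, grown overnight, then seeded at 2000/well. After dye loading and roughly 10 min compound treatment, thallium influx was triggered and fluorescence recorded.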
(In general: Quantitative high-throughput screening tests each substance at several concentrations.)

Assay [2] concerns the target Estrogen receptor (Homo sapiens) (UniProt P03372). As to the kind of experiment: qHTS assay for small molecule agonists of estrogen receptor alpha signaling (AID 588514).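 Also: 0% = vehicle only and 100% = reference agonist; nearly all actives have a fitted effect of over 70% in size.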 Put shortly: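 EC50 and efficacy came from Hill fits of beta-lactamase reporter signal (CCF4 dye, 2 h at room temperature) scaled between DMSO and 20 nM 17-beta-estradiol. Agonist mode: HEK293 ER-alpha-UAS-bla cells in charcoal/dextran-stripped serum medium, 18 h compound exposure at 37 C.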

For assay [3], the target named is Bile acid receptor (Homo sapiens) (UniProt Q96RI1). As to the kind of experiment: qHTS assay for small molecule antagonists of farnesoid X receptor signaling (AID 588526). Also: % is scaled to controls: 0 for no effect and ±100 for the full control effect. In short, it runs like this: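 Beta-lactamase reporter antagonist mode: HEK293T FXR-UAS-bla cells, titrated compound, CDCA stimulation, 16 h 37 C, CCF4 dye 2 h RT. Data normalized to CDCA 50 uM and DMSO; Hill-fit IC50.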
Sequence of Bile acid receptor (Homo sapiens) (Q96RI1 whole entry, looked up): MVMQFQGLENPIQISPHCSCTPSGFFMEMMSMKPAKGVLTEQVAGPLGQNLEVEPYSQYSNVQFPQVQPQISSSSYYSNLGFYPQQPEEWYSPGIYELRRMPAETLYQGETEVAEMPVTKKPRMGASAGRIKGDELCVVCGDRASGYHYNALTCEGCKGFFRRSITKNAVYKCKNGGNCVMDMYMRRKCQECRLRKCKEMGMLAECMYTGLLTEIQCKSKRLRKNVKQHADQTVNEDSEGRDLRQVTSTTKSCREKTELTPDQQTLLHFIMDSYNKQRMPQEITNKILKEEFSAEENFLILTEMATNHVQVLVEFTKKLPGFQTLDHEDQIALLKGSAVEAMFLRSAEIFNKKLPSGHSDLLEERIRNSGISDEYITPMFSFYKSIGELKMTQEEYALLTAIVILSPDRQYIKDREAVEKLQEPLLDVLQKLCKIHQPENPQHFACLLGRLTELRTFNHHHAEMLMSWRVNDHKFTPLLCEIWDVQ

Assay [4] deals with Glucocorticoid receptor (Homo sapiens) (UniProt P04150). Nature of the assay: qHTS assay for small molecule agonists of glucocorticoid receptor signaling (AID 588532; active = well fitted curve in the direction sought with a large enough effect in the signal ratio, with a control signal flat; the % refers to the signal ratio;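 also: 100% = dexamethasone at 0.1 µM and 0% = DMSO only wells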). The settings on record: HeLa MMTV-bla, beta-lactamase ratio, agonist, 18 h; stronger effect = higher value; percent of dexamethasone control, DMSO zero. Put shortly: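 Agonist-mode qHTS: GRE-driven beta-lactamase in HeLa cells exposed 18 h to titrated compounds (up to 92 uM), then CCF4 ratio read after 2 h at RT; Hill-fitted EC50, efficacy relative to 0.1 uM dexamethasone.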
Sequence of Glucocorticoid receptor (Homo sapiens) (P04150 whole entry, looked up): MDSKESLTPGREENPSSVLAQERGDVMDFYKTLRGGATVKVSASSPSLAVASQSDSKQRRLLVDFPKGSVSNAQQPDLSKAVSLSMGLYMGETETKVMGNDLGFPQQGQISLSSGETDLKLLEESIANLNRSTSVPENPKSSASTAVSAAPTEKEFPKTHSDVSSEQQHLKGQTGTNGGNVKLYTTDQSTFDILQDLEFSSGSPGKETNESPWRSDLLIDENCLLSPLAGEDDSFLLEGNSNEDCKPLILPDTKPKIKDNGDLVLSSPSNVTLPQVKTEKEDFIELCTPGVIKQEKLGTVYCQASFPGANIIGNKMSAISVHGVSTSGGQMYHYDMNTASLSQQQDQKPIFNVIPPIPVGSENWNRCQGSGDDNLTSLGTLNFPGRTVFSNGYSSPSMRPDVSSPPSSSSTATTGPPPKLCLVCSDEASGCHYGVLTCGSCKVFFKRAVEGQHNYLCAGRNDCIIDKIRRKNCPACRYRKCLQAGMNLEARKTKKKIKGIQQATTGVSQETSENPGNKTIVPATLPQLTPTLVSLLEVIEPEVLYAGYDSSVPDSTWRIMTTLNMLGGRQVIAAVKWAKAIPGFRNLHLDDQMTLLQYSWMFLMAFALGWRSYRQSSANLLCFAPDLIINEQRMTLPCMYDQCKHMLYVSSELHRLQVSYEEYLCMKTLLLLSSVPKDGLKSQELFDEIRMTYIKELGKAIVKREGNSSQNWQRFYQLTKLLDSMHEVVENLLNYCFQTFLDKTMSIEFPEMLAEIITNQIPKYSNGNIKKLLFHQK

Assay [5] has the same target. Nature of the assay: qHTS assay for small molecule antagonists of glucocorticoid receptor signaling (AID 588533; active = well fitted inhibition curve with a large enough effect in the signal ratio, with a control signal flat, not every such curve was filed as active; the % refers to the signal ratio;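 also: cells stimulated with 2 nM dexamethasone as agonist; % is scaled to controls: 0 for no effect and ±100 for the full control effect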). In short, it runs like this: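 Antagonist-mode qHTS: compound titrations added to GRE-bla HeLa cells, then dexamethasone 2 nM final; 18 h, 37 C. CCF4 FRET fluorescence normalized to dexamethasone and DMSO; IC50 from Hill fit.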
A short description of assay [6]: qHTS assay for small molecule antagonists of peroxisome proliferator-activated receptor delta signaling (AID 588535; active = well fitted inhibition curve with a large enough effect in the signal ratio, with a control signal flat, not every such curve was filed as active; the % refers to the signal ratio;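 as to max response: cells co-treated with a PPAR-delta agonist as stimulator during compound exposure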). To be noted: HEK293T PPARd-UAS-bla, beta-lactamase FRET ratio, 18 h; 460 nm channel. Put shortly:
(§1)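 Titrations were run on PPAR-delta-UAS-bla HEK293T cells in charcoal/dextran-stripped serum, incubated 18 h at 37 C. CCF4 fluorescence (460/530 nm) after 2 h RT; Hill equation yields IC50 and maximal response.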

The target in assay [7] is Peroxisome proliferator-activated receptor delta (Homo sapiens) (UniProt Q03181). Described as above. In short, it runs like this: as §1
Sequence of Peroxisome proliferator-activated receptor delta (Homo sapiens) (Q03181 whole entry, looked up): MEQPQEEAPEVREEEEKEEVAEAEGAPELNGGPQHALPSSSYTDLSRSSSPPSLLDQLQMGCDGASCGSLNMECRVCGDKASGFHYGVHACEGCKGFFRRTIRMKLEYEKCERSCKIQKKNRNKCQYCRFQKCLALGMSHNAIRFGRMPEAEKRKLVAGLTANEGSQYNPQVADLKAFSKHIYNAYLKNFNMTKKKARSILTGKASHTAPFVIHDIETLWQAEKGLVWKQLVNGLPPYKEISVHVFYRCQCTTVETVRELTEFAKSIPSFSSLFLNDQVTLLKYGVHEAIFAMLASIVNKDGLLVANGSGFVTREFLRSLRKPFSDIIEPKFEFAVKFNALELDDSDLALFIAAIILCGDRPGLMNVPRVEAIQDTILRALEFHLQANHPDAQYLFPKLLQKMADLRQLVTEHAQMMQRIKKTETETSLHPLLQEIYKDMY
For assay [8], the target named is Peroxisome proliferator-activated receptor gamma (Homo sapiens) (UniProt P37231). Nature of the assay: qHTS assay for small molecule agonists of peroxisome proliferator-activated receptor gamma signaling (AID 588536; active = well fitted curve in the direction sought with a large enough effect in the signal ratio, with a control signal flat, not every such curve was filed as active; the % refers to the signal ratio;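 also: 0% = DMSO basal wells and 100% = rosiglitazone at 2 µM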). Put shortly: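 This is an agonist-mode beta-lactamase reporter assay in HEK293 PPAR-gamma-UAS-bla cells with 1% charcoal/dextran FBS. Compound titrations ran 16 h at 37 C before CCF4 detection. EC50 and efficacy are Hill fits scaled to 2 uM rosiglitazone (100%) and DMSO basal.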
Sequence of Peroxisome proliferator-activated receptor gamma (Homo sapiens) (P37231 whole entry, looked up): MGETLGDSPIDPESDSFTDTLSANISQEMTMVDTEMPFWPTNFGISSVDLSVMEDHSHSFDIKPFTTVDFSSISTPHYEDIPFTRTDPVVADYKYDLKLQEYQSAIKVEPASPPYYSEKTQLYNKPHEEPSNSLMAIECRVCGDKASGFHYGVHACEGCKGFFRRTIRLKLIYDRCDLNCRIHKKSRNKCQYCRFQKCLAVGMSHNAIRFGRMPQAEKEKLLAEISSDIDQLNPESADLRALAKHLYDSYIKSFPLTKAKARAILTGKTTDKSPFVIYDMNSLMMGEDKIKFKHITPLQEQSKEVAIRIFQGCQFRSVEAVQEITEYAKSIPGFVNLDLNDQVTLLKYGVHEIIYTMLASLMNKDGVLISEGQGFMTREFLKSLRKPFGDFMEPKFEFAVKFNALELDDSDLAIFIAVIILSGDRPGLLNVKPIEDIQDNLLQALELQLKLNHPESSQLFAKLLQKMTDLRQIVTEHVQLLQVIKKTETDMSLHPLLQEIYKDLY

Assay [9] has as its target Vitamin D3 receptor (Homo sapiens) (UniProt P11473). As to the kind of experiment: qHTS assay for small molecule antagonists of vitamin D receptor signaling (AID 588541).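 Also: receptor activated by calcitriol during compound treatment; series mostly up to about 77 µM; % is scaled to controls: 0 for no effect and ±100 for the full control effect.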 In short, it runs like this:
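Antagonist-mode beta-lactamase reporter assay: HEK293T VDR-UAS-bla cells were exposed to titrated compound alongside 1-alpha,25-dihydroxyvitamin D3 at 3 nM final for 16 h. Values were normalized to the 50 nM agonist control and DMSO basal, with IC50 and efficacy from Hill equation fits.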

The target is the same in assay [10]. Nature of the assay: qHTS assay for small molecule agonists of vitamin D receptor signaling (AID 588543).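 Also: 0% = DMSO basal and 100% = reference agonist control.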 In short, it runs like this:
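qHTS in agonist mode: compound titrations stimulate a VDR-driven β-lactamase reporter in HEK293T cells over 16 h at 37 °C. Response normalized to 50 nM 1α,25-dihydroxyvitamin D3 = 100%, DMSO = 0%; Hill fitting gives EC50 and maximal response.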

Assay [11] is described as follows: qHTS assay for small molecule agonists of retinoid X receptor alpha signaling (AID 588544).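 As to activation: 0% = DMSO basal wells and 100% = reference agonist.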 The settings on record: HEK293T RXRa-UAS-bla, beta-lactamase reporter, 18 h; 530 nm emission.
In assay [12] the target is Retinoic acid receptor RXR-alpha (Homo sapiens) (UniProt P19793). Described as above.
For assay [13], the target named is Thyroid hormone receptor beta (Homo sapiens) (UniProt P10828). Nature of the assay: qHTS assay for small molecule agonists of thyroid hormone receptor beta signaling (AID 588545).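 Also: 0% = DMSO only and 100% = 10 nM T3.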 In short, it runs like this:
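TR-UAS-bla-GripTite HEK 293 cells in medium with 2% charcoal/dextran FBS, 0.1 mM NEAA and 1 mM sodium pyruvate were treated with titrated compounds for 18 hrs at 37 C. Beta-lactamase reporter was read with CCF4 dye (ex 405, em 460/530 nm); EC50 from Hill fits.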

Assay [14] can be described thus: qHTS assay for small molecule antagonists of retinoid X receptor alpha signaling (AID 588546; active = well fitted inhibition curve with a large enough effect in the signal ratio, with a control signal flat, not every such curve was filed as active; the % refers to the signal ratio;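 also: cells stimulated with 9-cis-retinoic acid as agonist; % is scaled to controls: 0 for no effect and ±100 for the full control effect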). To be noted: HEK293T RXRa-UAS-bla, beta-lactamase ratio, antagonist mode; measured here: W530 green channel, cytotoxicity proxy. Put shortly: (§2)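 Beta-lactamase reporter inhibition, read as CCF4 fluorescence ratio (ex 405, em 460/530 nm) after 2 h at RT. HEK293T UAS-bla cells, 2500/well, were stimulated with 9-cis-RA at 500 or 100 nM final alongside test compound for 18 h at 37 C.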

Assay [15] addresses Retinoic acid receptor RXR-alpha (Homo sapiens) (UniProt P19793). The description is as above. To be noted: HEK293T RXRa-UAS-bla, beta-lactamase ratio, antagonist mode. In short, it runs like this:
as §2

The target in assay [16] is Thyroid hormone receptor beta (Homo sapiens) (UniProt P10828). Nature of the assay: qHTS assay for small molecule antagonists of thyroid hormone receptor beta signaling (AID 588547; active = well fitted inhibition curve with a large enough effect in the signal ratio, with a control signal flat, not every such curve was filed as active; the % refers to the signal ratio). The settings on record: TR-UAS-bla HEK293, beta-lactamase ratio, antagonist mode, 18 h. In short, it runs like this:
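Inhibition of T3-driven (0.4nM final) beta-lactamase reporter activity was measured over 0.59 nM to 92 uM compound after 18 h at 37 C. The cells were GripTite HEK293 TR-UAS-bla in charcoal/dextran-stripped serum, with CCF4 ratio read-out and IC50 from Hill fits.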

Assay [17] concerns the target Luciferin 4-monooxygenase (Photinus pyralis) (UniProt P08659). As to the kind of experiment: Biochemical firefly luciferase enzyme assay for NPC (AID 624030; active = well fitted curve in the direction sought with a large enough effect; an effect the other way counts as inactive or inconclusive;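 also: purified P. pyralis luciferase at 10 nM with luciferin and ATP substrate; series mostly up to about 59 µM; 0% = DMSO and -100% = full luciferase inhibition by PTC124 control; nearly all actives have a fitted effect of over 70% in size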). Put shortly: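 Direct inhibition of firefly luciferase enzyme (10 nM final, 50 mM Tris Acetate) assessed by luminescence within 5 minutes. Percent activity scaled between DMSO and PTC124 positive control, with concentration-effect curves classified by fit quality and response.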

Assay [18] is described as follows: S16 Schwann cell viability assay (CellTiter-Glo assay) (AID 624031; active = well fitted curve in the direction sought with a large enough effect; an effect the other way counts as inactive or inconclusive;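 also: cellular ATP luminescence as a viability measure; series mostly up to about 58 µM; plate controls were DMSO-treated cells for no effect and cell-free wells for full effect; nearly all actives have a fitted effect of over 70% in size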). In short, it runs like this:
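Luminescent ATP read-out (CellTiter-Glo) after 24 h compound exposure of native S16 rat Schwann cells at 37 °C. Signals were normalized between cell-free wells and DMSO-treated cells, set as 0% activity.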

Sequence of Voltage-gated inwardly rectifying potassium channel KCNH2 (Homo sapiens) (Q12809 whole entry, looked up): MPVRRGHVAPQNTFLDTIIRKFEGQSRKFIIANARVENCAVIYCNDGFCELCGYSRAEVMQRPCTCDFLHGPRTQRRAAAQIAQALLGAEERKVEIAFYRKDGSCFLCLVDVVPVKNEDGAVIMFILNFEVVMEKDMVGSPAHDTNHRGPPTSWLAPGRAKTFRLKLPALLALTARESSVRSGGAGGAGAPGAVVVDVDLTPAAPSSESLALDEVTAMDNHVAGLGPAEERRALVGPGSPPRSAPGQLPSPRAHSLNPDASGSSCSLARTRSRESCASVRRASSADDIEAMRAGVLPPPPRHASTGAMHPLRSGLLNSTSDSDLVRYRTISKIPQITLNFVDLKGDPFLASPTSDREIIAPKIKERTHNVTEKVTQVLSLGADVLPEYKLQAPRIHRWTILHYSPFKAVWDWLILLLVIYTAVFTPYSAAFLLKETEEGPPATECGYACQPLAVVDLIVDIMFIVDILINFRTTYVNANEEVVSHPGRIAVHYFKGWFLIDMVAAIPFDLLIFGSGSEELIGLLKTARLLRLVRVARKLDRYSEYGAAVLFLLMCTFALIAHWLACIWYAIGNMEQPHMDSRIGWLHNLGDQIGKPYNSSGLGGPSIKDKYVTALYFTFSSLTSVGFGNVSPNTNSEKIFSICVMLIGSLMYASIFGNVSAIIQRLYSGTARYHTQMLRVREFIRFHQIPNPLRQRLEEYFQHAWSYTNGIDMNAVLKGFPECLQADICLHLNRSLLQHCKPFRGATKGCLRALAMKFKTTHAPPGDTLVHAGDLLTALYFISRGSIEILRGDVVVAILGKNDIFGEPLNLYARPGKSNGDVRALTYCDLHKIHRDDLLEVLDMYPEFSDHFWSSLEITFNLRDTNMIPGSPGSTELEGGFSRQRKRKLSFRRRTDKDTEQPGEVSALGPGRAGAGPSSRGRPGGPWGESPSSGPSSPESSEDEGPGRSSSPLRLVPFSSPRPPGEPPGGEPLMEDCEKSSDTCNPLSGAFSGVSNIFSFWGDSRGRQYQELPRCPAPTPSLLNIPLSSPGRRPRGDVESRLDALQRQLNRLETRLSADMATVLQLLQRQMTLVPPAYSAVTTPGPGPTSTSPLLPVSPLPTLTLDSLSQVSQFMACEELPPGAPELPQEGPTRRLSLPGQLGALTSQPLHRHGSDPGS
Sequence of Thyroid hormone receptor beta (Homo sapiens) (P10828 whole entry, looked up): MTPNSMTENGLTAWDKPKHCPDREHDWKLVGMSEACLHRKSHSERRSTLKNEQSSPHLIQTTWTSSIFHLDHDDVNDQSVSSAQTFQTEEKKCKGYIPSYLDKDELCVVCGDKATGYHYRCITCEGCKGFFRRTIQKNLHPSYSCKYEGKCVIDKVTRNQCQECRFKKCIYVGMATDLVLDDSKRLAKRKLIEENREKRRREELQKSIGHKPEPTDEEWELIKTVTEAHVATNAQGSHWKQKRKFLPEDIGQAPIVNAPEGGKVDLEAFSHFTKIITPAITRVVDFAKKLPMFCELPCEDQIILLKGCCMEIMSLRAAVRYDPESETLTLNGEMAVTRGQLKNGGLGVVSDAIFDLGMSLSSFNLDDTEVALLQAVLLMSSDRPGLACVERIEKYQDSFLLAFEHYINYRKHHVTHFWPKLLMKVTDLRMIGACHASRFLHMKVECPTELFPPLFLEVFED
Sequence of Vitamin D3 receptor (Homo sapiens) (P11473 whole entry, looked up): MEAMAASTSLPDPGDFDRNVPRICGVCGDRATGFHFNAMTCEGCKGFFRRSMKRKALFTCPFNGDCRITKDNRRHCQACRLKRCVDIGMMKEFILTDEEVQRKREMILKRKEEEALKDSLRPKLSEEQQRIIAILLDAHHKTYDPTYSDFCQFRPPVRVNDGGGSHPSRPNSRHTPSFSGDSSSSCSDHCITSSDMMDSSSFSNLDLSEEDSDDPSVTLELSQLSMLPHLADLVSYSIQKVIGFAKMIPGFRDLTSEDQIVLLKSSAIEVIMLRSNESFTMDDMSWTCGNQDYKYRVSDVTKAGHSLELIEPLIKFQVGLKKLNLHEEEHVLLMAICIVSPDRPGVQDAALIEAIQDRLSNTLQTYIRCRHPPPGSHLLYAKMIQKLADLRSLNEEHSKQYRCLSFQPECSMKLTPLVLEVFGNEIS
Sequence of Luciferin 4-monooxygenase (Photinus pyralis) (P08659 whole entry, looked up): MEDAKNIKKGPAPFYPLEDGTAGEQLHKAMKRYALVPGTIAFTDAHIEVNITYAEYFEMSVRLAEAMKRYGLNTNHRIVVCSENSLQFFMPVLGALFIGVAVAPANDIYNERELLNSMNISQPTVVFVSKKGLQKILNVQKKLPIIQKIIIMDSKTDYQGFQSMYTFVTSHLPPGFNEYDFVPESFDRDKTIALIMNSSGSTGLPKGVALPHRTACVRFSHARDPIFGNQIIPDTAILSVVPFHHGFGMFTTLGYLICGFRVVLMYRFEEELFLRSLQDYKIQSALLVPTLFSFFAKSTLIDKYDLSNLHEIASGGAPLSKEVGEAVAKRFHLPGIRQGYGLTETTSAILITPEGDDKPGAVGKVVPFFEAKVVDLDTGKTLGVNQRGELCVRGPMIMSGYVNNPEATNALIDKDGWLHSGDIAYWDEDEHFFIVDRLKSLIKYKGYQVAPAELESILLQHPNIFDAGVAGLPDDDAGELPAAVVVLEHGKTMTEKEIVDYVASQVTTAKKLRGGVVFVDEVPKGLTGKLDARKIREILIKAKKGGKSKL

In the case of `CC1(C)S[C@@H]2[C@H](N=CN3CCCCCC3)C(=O)N2[C@H]1C(=O)O`, the Potency entry in [1] was “inactive”.
As to `CC(=O)Nc1ccccc1`, the molecule was called inactive in assay [2], in [3], in assay [5], in assay [7], in assay [8] and in assay [9]. For the same molecule, the outcome in [10], in [12], in assay [13] and in assay [18] was inactive. In addition, the activation in [4] was -0.909% (inactive). For the same molecule, the max response in [6] was 17.1%; in assay [11] it was -17.4%; in assay [14], -2.29%; in assay [15], -0.837% (inactive). Further, the activity change % (negative = inhibition) in assay [16] was 8.98% (inactive). Besides, the Potency result in assay [1] and in assay [17] was “inactive” each time.
Regarding `Cc1cccc(Nc2ccccc2C(=O)O)c1C`, the call in [5], in assay [13] and in assay [18] was inactive. Further, the Potency result in [1] was “inactive”.
For `CN1CC(=O)NC1=N`, the Potency result in [1] is “inactive”.
For `Cc1c(N(C)C)c(=O)n(-c2ccccc2)n1C`, the call in assay [2], in assay [3], in assay [5], in [7], in [9] and in assay [10] was inactive. Also, the result in [12], in assay [13] and in assay [18] was inactive. Besides, in assay [4], the activation is 1.22% (inactive) and -3.75% (inactive). For the same molecule, the max response in [6] was 15.6%; in assay [11], -14.4% and -18.2%; in assay [14] it was -6.41% and -1.97%; in assay [15], -3.15% (inactive) and -4.34% (inactive). The activity change % (negative = inhibition) in assay [16] was -16.1% (inactive) and 15.3% (inactive). For the same molecule, the Potency entry in assay [1] and in assay [17] was “inactive” each time.
For the molecule `CCCCCCCCCCCCCCCCCCO`, the call in assay [2], in [5], in [7], in assay [8], in [9] and in [10] was inactive. Also, the molecule was called inactive in [12], in assay [13] and in [18]. Also, in assay [4], the activation is -8.91% (inactive). Moreover, the max response in assay [6] was 2.82%; in assay [11] it was -0.452%; in assay [14], 4.76%; in [15] it was 3.77% (inactive). Further, the activity change % (negative = inhibition) in [16] is 3.9% (inactive). For the same molecule, the Potency entry in assay [1] and in assay [17] was “inactive” each time.
Take `CCCCCC(N)=O`: the max response in [6] was -31.8%; in [11], -21.2%; in assay [14] it was -2.91%; in assay [15], -2.1% (inactive). The outcome in assay [7], in assay [8], in [9], in assay [10], in assay [12] and in assay [13] was inactive. Moreover, the molecule was classed as inactive in assay [18]. Moreover, in assay [16], the activity change % (negative = inhibition) is -10.5% (inactive). Moreover, the Potency entry in [1] and in assay [17] was “inactive” throughout.
